# PubChem BioAssay (EPA / NIEHS)
# Several values for one entry are separate records, joined by “and”; a condition that tells them apart may be missing. Equal values may be shown once. Results filed as inconclusive are left out. Activity calls are given as the source filed them. How the source made its calls, unless noted: active means hit-call score of the fitted dose curve at least 0.9, where 1 is the maximum; inconclusive means response in the unintended direction; inactive means score below 0.9.
# Tests used:
# [1] = Tanguay_ZF_120hpf_CIRC_legacy: (Legacy) Oregon State University Tanguay Lab 120 Hour Post-fertilization zebrafish Assay for Circulatory Malformation (AID 2283651)
# Outline: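 Dechorionated wild-type 5D zebrafish embryos, one per well, statically exposed from 6 to 120 hpf at 28C with 0.64% DMSO; circulatory malformation scored present/absent by brightfield microscopy at 120 hpf, dead embryos excluded.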
# [2] = Tanguay_ZF_120hpf_SWIM_legacy: (Legacy) Oregon State University Tanguay Lab 120 Hour Post-fertilization zebrafish Assay for Swim Bladder Malformation (AID 2283654);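 further: swim bladder malformation in each larva scored yes or no under brightfield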
# Outline: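 Embryos lacking chorions were exposed individually and statically to test chemical from 6 to 120 hpf at 28C, with 0.64% DMSO as vehicle. At 120 hpf, swim bladder malformation was recorded as present or absent by brightfield microscopy.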
# [3] = Tanguay_ZF_120hpf_TRUN_legacy: (Legacy) Oregon State University Tanguay Lab 120 Hour Post-fertilization zebrafish Assay for Truncated Body (AID 2283655)
# Outline: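 Tropical 5D wild-type embryos, dechorionated with pronase at 4 hpf, were placed singly in wells at 6 hpf and statically exposed at 28C until 120 hpf, final DMSO 0.64%. Truncated body was scored present/absent by brightfield microscopy.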
# [4] = test system: Thyroperoxidase (TPO), gene 54314; test: CCTE_Simmons_AUR_rTPO: CCTE's Amplex UltraRed Assay for Thyroperoxidase (TPO) Inhibition, Simmons Lab (AID 2283662);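 on AC50: potency for loss of signal meaning inhibition of peroxidase activity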
# Outline: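 Rat thyroid microsomes (5 ug protein) were incubated with test compound (8 concentrations, 5 nM–87.5 uM final, 0.5% DMSO), 25 uM Amplex UltraRed and 300 uM H2O2 in 200 mM phosphate buffer for 30 min at 37C in the dark; fluorescence read at 544/590 nm.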
# [5] = CCTE_Simmons_CellTiterGLO_HEK293T: Viability Assessment in CCTE's Assays for Thyroperoxidase (TPO) Inhibition, Simmons Lab (AID 2283665);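 on AC50: cells exposed to compound for 24 h before readout; actives reduce ATP signal below DMSO vehicle meaning cytotoxicity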
# Outline: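 HEK293T cells in DMEM with 1% FBS, dosed 24 h at 37C with 8 concentrations, 5 nM–87.5 uM final, 0.5% DMSO. ATP measured by CellTiter Glo luminescence; loss of signal vs DMSO, three biological replicates.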
# [6] = CCTE_Padilla_ZF_144hpf_TERATOSCORE: (Legacy) CCTE's 144 Hour Post-fertilization zebrafish Assay Teratoscore, Padilla Lab (AID 2283679; active means hit-call score of the fitted dose curve at least 0.9, where 1 is the maximum; inactive means score below 0.9;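 further: zebrafish embryos with chorions exposed by immersion from 6-8 hpf to 5 dpf with daily renewal; teratogenicity score from eye scoring of death hatching and malformations at 144 hpf; higher score means more developmental defects relative to DMSO baseline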)
# Outline: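 Larvae scored by eye at 144 hpf for death, hatching and malformations after a day in clean Hanks'. Before that, daily-renewed exposure at 80 uM (0.4% DMSO, 26C) from roughly 6-8 hpf through 5 dpf, 4 embryos per chemical.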
# [7] = STM_H9_OrnithineISnorm_perc: Stemina devTOX quickPredict H9 human embryonic stem cell (hESC)-based Assay for Ornithine (ORN) Metabolite Biomarker, Normalized (AID 2283712; active means hit-call score of the fitted dose curve at least 0.9, where 1 is the maximum; inactive means score below 0.9;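 further: ornithine released into spent medium during last day measured by mass spectrometry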)
# Outline: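 Undifferentiated H9 hESCs exposed 72 h with daily media and compound renewal; final 24-h conditioned medium analysed by UPLC-HRMS. Ornithine peak area normalised to spiked C13 standard and to median 0.1% DMSO control; viability by CellTiter-Fluor.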
# [8] = STM_H9_CystineISnorm_perc: Stemina devTOX quickPredict H9 human embryonic stem cell (hESC)-based Assay for Cystine (CYSS) Metabolite Biomarker, Normalized (AID 2283713; active means hit-call score of the fitted dose curve at least 0.9, where 1 is the maximum; inactive means score below 0.9)
# Outline: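 Undifferentiated H9 hESCs exposed 72 h, compound and media replaced every 24 h; final 24-h media analysed by UPLC-HRMS. Cystine normalized to C13 spike-in standard and median 0.1% DMSO control.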
# [9] = STM_H9_OrnCyssISnorm_ratio: Stemina devTOX quickPredict H9 human embryonic stem cell (hESC)-based Assay for Ornithine (ORN):Cystine (CYSS) Ratio (AID 2283714)
# Outline: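 Steps: H9 hESCs in pluripotent state dosed 72h, medium plus compound renewed every 24h; conditioned medium from the final 24h deproteinized in 40% acetonitrile; ORN and CYSS quantified by UPLC-HRMS with C13 spike-ins; ratio relative to vehicle.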
# [10] = Tanguay_ZF_120hpf_ActivityScore_legacy: (Legacy) Oregon State University Tanguay Lab 120 Hour Post-fertilization zebrafish Assay Score for Activity (AID 2283742)
# Outline: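 Embryos are staged, enzymatically dechorionated at 4 hpf, placed individually at 6 hpf, then held in test chemical (0.64% DMSO) at 28C until 120 hpf. Mortality and malformations are scored by brightfield, with non-mortality endpoints skipped for dead embryos.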
# [11] = CEETOX_H295R_MTT_cell_viability: Viability Assessment in the CeeTox HT-H295R MTT Assay (AID 2283718; active means hit-call score of the fitted dose curve at least 0.9, where 1 is the maximum; inactive means score below 0.9;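 on AC50: curve fitted both ways so AC50 may mark viability loss or gain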)
# Outline: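 MTT reduction (0.5 mg/ml, 4 h at 37 C; absorbance at 570 and 650 nm) gave viability as background-corrected percent change versus controls. H295R cells had 48 h forskolin (10 uM) prestimulation, then 48 h chemical exposure at 0.1% DMSO.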
compound,measurement,setting,value
Cc1[nH]nc2c1N=C(c1ccccc1Cl)c1cc([N+](=O)[O-])ccc1N2,outcome,[1],inactive
same,outcome,[2],inactive
same,outcome,[3],inactive
same,AC50,[4],2.9 µM (active)
same,AC50,[5],15.2 µM (active)
same,AC50,[6],1.32 µM (active)
same,AC50,[7],2.08 µM (active)
same,AC50,[8],1.62 µM (active)
same,AC50,[9],1.85 µM (active)
same,outcome,[10],inactive
CCCCCCc1ccc(N)cc1,AC50,[4],0.0476 µM (active)
same,AC50,[5],11.3 µM (active)
CCCCCC(C)OC(=O)COc1ccc(Cl)c2cccnc12 (centres undefined),outcome,[11],inactive
COc1cccc(O)c1,outcome,[11],inactive
CC(C)(C)c1ccc(O)c(O)c1,AC50,[9],76.2 µM (active)
same,outcome,[11],inactive
c1cc[nH]c1,outcome,[11],inactive
Cn1sccc1=O,AC50,[9],10.8 µM (active)
CC1=CC(=O)c2ccccc2C1=O,AC50,[9],11.8 µM (active)
CC(C)(c1ccc(Oc2ccc(N)cc2)cc1)c1ccc(Oc2ccc(N)cc2)cc1,outcome,[11],inactive
Oc1c(Cl)cc(Cl)cc1Sc1cc(Cl)cc(Cl)c1O,outcome,[9],inactive
Cc1cccc2c1ccc1ccccc12,outcome,[11],inactive
CCCCCCCCCCCCOC(=O)c1cc(O)c(O)c(O)c1,AC50,[4],1.05 µM (active)
same,AC50,[5],5.48 µM (active)
CCCCC(CC)C(=O)O (centres undefined),AC50,[7],0.134 µM (active)
same,outcome,[8],inactive
same,outcome,[9],inactive
same,outcome,[10],inactive
CC(C)c1c(C(=O)Nc2ccccc2)c(-c2ccccc2)c(-c2ccc(F)cc2)n1CC[C@@H](O)C[C@@H](O)CC(=O)O,AC50,[6],2.65 µM (active) and 3.07 µM (active)
C=Cc1ccc(O)c(OC)c1,AC50,[9],81 µM (active)
Oc1cc2ccccc2cc1O,outcome,[11],inactive
O=C1OC2(c3ccccc31)c1cc(I)c(O)c(I)c1Oc1c2cc(I)c(O)c1I,AC50,[4],16 µM (active)
same,AC50,[5],5.7 µM (active)
C[C@]12CC[C@@H]3c4ccc(O)cc4CC[C@H]3[C@@H]1C[C@@H](O)[C@@H]2O,AC50,[4],11.9 µM (active)
same,outcome,[5],inactive
same,AC50,[11],91.7 µM (active)
Clc1ccc(Nc2nnc(Cc3ccncc3)c3ccccc23)cc1,outcome,[11],inactive
C/C=C/C(=O)C1=C(C)CCCC1(C)C,outcome,[11],inactive
COc1cc([N+](=O)[O-])ccc1N,outcome,[4],inactive
same,AC50,[5],19.1 µM (active)
same,outcome,[11],inactive
O=C(NCc1ncc(C(F)(F)F)cc1Cl)c1c(Cl)cccc1Cl,outcome,[11],inactive
CC(C)CCOCCC(C)C,outcome,[11],inactive
CCCCCc1ccc(O)cc1,outcome,[11],inactive
